Measured values as given in PubChem BioAssay (NCATS).
Where “and” joins values, the source holds several entries; their conditions need not be identical. Equal entries are not always repeated. Results filed as inconclusive are left out. Calls of active or inactive are those of the source. Unless noted, calls come from the whole dose curve; as a rule, active = well fitted curve in the direction sought with a large enough effect; inconclusive = small, poorly fitted or top-dose-only effect, or another doubt; inactive = no such curve, though single readings can be large; an effect the other way counts as inactive or inconclusive.

How the values were obtained:
[1] = target: Cytochrome P450 2C9 (Homo sapiens) (UniProt P11712); test: qHTS Assay for Inhibitors and Substrates of Cytochrome P450 2C9 (AID 883); note: % is set by controls: 0 for no effect and ±100 for the full control effect; nearly all actives have a fitted effect of over 60% in size
Outline: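 CYP2C9 deoxyluciferin hydroxylation, 37C, 60 min with NADPH regeneration; 10nM enzyme, 100uM Luciferin-H (KM). Glo detection reagent stopped reaction; luminescence normalized to sulphaphenazole (57uM) full inhibition.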

[2] = target: Cytochrome P450 3A4 (Homo sapiens) (UniProt P08684); test: qHTS Assay for Inhibitors and Substrates of Cytochrome P450 3A4 (AID 884); note: series mostly up to about 57 µM; % is set by controls: 0 for no effect and ±100 for the full control effect; nearly all actives have a fitted effect of over 50% in size
Outline: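 20 nM human CYP3A4 with 25 uM Luciferin-PPXE (at KM) in 200 mM KPO4, preincubated 10 min with compound; NADPH regeneration started a 60 min RT reaction. Luciferin detected by luminescence, normalized to 57 uM ketoconazole as full inhibition.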

[3] = target: Cytochrome P450 2D6 (Homo sapiens) (UniProt P10635); test: qHTS Assay for Inhibitors and Substrates of Cytochrome P450 2D6 (AID 891); note: nearly all actives have a fitted effect of over 60% in size; note: potency is the fitted concentration of half-maximal effect;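 for activity change, negative = inhibition: luciferin methyl ether substrate demethylated by CYP2D6 with NADPH regeneration; % is set by controls: 0 for no effect and ±100 for the full control effect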
Outline: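 Human CYP2D6 (5 nM) with 30 uM Luciferin-ME EGE (at Km) in 100 mM KPO4, compound preincubated 10 min, then NADPH regeneration system for 60 min at room temperature. Luciferin read by luminescence; normalized to 1.43 uM quinidine.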

[4] = target: Cytochrome P450 2C19 (Homo sapiens) (UniProt P33261); test: qHTS Assay for Inhibitors and Substrates of Cytochrome P450 2C19 (AID 899); note: % is set by controls: 0 for no effect and ±100 for the full control effect; nearly all actives have a fitted effect of over 60% in size
Outline: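 In 50mM KPO4, the reaction held 5nM enzyme and KM-level (10uM) Luciferin-H EGE; it ran 60 min at 37C after NADPH regeneration and a 10 min compound preincubation. Luminescence values were scaled to 57uM ketoconazole as complete inhibition.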

[5] = qHTS for Inhibitors of Plasmodium falciparum (DD2) proliferation (AID 504314);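 note: parasite DNA measured by SYBR Green fluorescence after red cell lysis; plate controls were DMSO vehicle for no effect and artemisinin wells for full effect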
Outline: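 Infected RBCs, 0.3% parasitemia, 2.5% Hct; compound 72 h, 37C/5% CO2; lyse + SYBR Green I, RT overnight, dark; read ex485/em535; normalize to DMSO and artemisinin 0.29 uM.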

[6] = qHTS for Inhibitors of Plasmodium falciparum (GB4) proliferation (AID 504315);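 note: 0% = DMSO vehicle and -100% = 0.29 µM artemisinin control; nearly all actives have a fitted effect of over 50% in size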
Outline: (§1)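 Erythrocytes infected with P. falciparum line (0.3% parasitemia, 2.5% hematocrit final) incubated with compounds 72 h at 37 °C, 5% CO2; SYBR Green lysis buffer added, fluorescence read next day. Normalized to 0.29 uM artemisinin and DMSO.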

[7] = qHTS for Inhibitors of Plasmodium falciparum (7G8) proliferation (AID 504316);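 note: series mostly up to about 6.7 µM; 0% = DMSO vehicle and -100% = 0.29 µM artemisinin full kill; nearly all actives have a fitted effect of over 65% in size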
Outline: as §1

[8] = qHTS for Inhibitors of Plasmodium falciparum (HB3) proliferation (AID 504318);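 note: 0% = DMSO vehicle and -100% = artemisinin control; nearly all actives have a fitted effect of over 60% in size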
Outline: as §1

[9] = qHTS for Inhibitors of Plasmodium falciparum (CP250) proliferation (AID 504320);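 note: plate controls were DMSO vehicle for no effect and 0.29 µM artemisinin control for full effect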
Outline: as §1

[10] = target: Atrial natriuretic peptide receptor 1 (Homo sapiens) (UniProt P16066); test: Natriuretic polypeptide receptor (hNpr1) antagonism - Pilot CMLD screen (AID 1347052; calls by dose curve;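 note: cGMP level read as GloSensor luciferase luminescence after agonist stimulation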; note: potency is the fitted concentration of half-maximal effect;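 for activity change, negative = inhibition: HEK293 cells with hNpr1 stimulated by hNppA peptide at 0.1 nM; series mostly up to about 9.2 µM; % is set by controls: 0 for no effect and ±100 for the full control effect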)
Chain of Atrial natriuretic peptide receptor 1 (Homo sapiens) (P16066 whole entry, looked up): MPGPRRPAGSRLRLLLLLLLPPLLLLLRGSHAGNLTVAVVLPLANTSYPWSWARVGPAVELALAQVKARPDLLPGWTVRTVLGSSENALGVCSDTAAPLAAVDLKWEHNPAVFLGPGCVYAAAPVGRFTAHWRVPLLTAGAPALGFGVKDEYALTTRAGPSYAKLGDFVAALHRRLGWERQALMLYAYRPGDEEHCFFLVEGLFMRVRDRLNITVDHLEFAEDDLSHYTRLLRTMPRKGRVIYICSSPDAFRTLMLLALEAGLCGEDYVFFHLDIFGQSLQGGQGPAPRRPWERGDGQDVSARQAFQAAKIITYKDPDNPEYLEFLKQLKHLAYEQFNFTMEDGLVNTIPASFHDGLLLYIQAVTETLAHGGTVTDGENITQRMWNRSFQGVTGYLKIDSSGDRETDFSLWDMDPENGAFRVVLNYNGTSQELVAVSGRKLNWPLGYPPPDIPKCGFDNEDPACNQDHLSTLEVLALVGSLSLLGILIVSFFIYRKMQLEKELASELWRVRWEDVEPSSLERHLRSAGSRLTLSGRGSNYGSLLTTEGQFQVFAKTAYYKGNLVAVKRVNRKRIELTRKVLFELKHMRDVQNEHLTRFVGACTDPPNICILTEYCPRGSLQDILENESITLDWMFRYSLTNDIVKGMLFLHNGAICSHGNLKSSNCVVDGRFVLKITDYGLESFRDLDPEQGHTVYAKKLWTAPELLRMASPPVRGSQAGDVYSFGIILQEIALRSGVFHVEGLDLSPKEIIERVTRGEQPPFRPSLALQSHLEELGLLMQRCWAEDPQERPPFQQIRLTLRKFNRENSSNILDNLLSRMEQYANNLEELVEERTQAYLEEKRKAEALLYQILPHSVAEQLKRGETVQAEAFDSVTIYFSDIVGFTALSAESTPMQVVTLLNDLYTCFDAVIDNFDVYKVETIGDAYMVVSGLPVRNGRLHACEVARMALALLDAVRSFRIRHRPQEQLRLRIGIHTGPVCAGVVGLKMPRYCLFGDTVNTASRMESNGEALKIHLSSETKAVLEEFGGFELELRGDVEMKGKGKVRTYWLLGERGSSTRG

Chain of Cytochrome P450 2C19 (Homo sapiens) (P33261 whole entry, looked up): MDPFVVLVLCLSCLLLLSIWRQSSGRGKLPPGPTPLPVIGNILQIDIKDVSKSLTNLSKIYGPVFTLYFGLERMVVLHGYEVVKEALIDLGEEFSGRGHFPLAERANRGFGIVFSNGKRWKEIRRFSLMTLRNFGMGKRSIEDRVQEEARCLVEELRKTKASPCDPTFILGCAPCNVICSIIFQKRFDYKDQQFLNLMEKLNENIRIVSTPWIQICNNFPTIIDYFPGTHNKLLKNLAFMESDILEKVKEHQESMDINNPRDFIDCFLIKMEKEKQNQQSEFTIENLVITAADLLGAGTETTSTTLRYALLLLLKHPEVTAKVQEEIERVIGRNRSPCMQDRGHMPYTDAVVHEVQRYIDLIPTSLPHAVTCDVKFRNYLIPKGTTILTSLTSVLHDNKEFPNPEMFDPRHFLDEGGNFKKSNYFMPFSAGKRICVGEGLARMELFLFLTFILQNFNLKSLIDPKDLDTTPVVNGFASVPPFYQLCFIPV
Chain of Cytochrome P450 3A4 (Homo sapiens) (P08684 whole entry, looked up): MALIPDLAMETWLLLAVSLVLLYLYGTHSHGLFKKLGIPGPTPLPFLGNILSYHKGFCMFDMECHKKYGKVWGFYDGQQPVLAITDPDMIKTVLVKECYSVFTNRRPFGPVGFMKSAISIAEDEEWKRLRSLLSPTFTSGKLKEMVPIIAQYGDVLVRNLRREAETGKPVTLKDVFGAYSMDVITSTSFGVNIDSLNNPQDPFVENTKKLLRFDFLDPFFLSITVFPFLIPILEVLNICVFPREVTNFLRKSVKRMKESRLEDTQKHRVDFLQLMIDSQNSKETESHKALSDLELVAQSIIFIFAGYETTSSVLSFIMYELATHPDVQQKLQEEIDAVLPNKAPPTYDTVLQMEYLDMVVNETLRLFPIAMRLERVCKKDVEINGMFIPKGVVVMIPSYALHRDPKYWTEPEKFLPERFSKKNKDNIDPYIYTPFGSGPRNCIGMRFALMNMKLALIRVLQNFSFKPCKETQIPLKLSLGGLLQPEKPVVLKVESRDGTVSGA
Chain of Cytochrome P450 2C9 (Homo sapiens) (P11712 whole entry, looked up): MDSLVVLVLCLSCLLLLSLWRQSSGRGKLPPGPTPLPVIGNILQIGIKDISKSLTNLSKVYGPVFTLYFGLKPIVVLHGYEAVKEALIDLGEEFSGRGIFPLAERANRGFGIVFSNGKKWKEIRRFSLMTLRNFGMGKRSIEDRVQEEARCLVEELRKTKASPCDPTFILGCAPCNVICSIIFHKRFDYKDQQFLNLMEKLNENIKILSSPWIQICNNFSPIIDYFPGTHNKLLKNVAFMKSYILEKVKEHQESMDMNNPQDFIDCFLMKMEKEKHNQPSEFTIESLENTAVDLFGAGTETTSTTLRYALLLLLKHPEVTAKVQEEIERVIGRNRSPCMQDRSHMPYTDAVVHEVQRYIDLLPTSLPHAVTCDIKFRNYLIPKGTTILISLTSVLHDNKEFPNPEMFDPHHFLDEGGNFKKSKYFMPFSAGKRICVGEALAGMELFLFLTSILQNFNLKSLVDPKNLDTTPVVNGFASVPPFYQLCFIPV
Chain of Cytochrome P450 2D6 (Homo sapiens) (P10635 whole entry, looked up): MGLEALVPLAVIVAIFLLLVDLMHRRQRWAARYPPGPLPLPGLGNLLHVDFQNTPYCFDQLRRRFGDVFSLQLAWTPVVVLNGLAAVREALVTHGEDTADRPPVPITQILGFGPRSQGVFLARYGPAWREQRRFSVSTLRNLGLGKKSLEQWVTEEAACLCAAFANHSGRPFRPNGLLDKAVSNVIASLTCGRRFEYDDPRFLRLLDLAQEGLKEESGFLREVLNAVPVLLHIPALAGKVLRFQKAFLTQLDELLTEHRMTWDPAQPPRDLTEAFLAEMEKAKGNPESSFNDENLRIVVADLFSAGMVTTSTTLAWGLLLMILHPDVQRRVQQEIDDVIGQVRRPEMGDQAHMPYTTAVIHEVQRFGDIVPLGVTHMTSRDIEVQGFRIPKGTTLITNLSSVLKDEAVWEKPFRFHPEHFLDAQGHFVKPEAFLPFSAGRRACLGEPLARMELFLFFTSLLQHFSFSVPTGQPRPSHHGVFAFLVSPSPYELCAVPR

COC(=O)C(C(C)=O)C(=O)C(Cc1ccccc1)NC(=O)OCc1ccccc1 (stereo not drawn)
inactive: activity change, negative = inhibition [1] 2.74% [at 11.4 µM] | activity change, negative = inhibition [2] -19.6% [at 11.4 µM] | activity change, negative = inhibition [3] -1.19% [at 11.4 µM] | activity, negative = inhibition [4] -11.9% [at 11.4 µM] | Potency [5] | Potency [6] | Potency [7] | Potency [8] | Potency [9] | Potency [10]

C=CCC1(c2ccccc2)Oc2ccccc2-c2nc3cc(Cl)c(Cl)cc3nc21 (stereo not drawn)
inactive: activity change, negative = inhibition [1] -6.17% [at 11.4 µM] and 38.3% [at 11.4 µM] | activity change, negative = inhibition [2] -17.8% [at 11.4 µM] and -22.2% [at 11.4 µM] | activity change, negative = inhibition [3] 2.78% [at 11.4 µM] and 6.33% [at 11.4 µM] | activity, negative = inhibition [4] 39.4% [at 11.4 µM] and 70.5% [at 11.4 µM] | Potency [5] | Potency [6] | Potency [7] | Potency [8] | Potency [9] | Potency [10]

COC(=O)N1C2=C(c3ccccc3[C@@H]1CC(=O)O)[C@@H]1O[C@@H](C2)c2ccccc21
inactive: Potency [5] | Potency [6] | Potency [7] | Potency [8] | Potency [9] | Potency [10]

COC(=O)C1=C(C)N(CCC(C)O)C(=O)N(C(C)=O)C1c1ccccc1 (stereo not drawn)
inactive: Potency [5] | Potency [6] | Potency [7] | Potency [8] | Potency [9] | Potency [10]

COC(=O)N[C@@H](c1cccc(C)c1)[C@@H](C)[N+](=O)[O-]
inactive: Potency [5] | Potency [6] | Potency [7] | Potency [8] | Potency [9] | Potency [10]

CCN(CC)CCCN1C=C2C(=O)C(C)(OC(=O)C3CCCC3)C(=O)C=C2C=C1c1ccsc1 (stereo not drawn)
inactive: activity, negative = inhibition [5] -4.1% [at 1.12 µM] | Potency [6] | Potency [7] | Potency [8] | Potency [9] | Potency [10]

CCCCc1nc2c(c3c1C[C@H](C)OC3)CN(C(=O)C1CCCCC1)CC2
inactive: activity, negative = inhibition [5] -0.437% [at 1.12 µM] | Potency [6] | Potency [7] | Potency [8] | Potency [9] | Potency [10]

COCC1=Cc2cc3c(cc2C(C(C(=O)OC)C(=O)OC)N1C(=O)OC)OCO3 (stereo not drawn)
inactive: Potency [5] | Potency [6] | Potency [7] | Potency [8] | Potency [9] | Potency [10]

CCCCCCCC1=CC2=CC(=O)C(C)(O)C(=O)C2=CN1CCCC (stereo not drawn)
active: Potency [3] 3.16 µM
inactive: activity change, negative = inhibition [1] 13.4% [at 11.4 µM] | activity change, negative = inhibition [2] -26.9% [at 11.4 µM] | activity, negative = inhibition [4] 80.9% [at 11.4 µM] | Potency [5] | Potency [6] | Potency [7] | Potency [8] | Potency [9] | Potency [10]

CC(CCN1CCCCc2nc(C)c(C)cc21)=NOC[C@@H](O)[C@H]1O[C@@H]2OC(C)(C)O[C@H]2[C@@H]1O
inactive: Potency [5] | Potency [6] | Potency [7] | Potency [8] | Potency [9] | Potency [10]

COC(=O)C1=C(C(=O)OC)[C@@H]2Nc3ccccc3[C@@]23C[C@@H](C(=O)OC)N(C(=O)COCc2ccccc2)C3=N1
inactive: Potency [5] | Potency [6] | Potency [7] | Potency [8] | Potency [9] | Potency [10]

COc1cccc([C@H](O)Cn2cc(-c3ccc(CON=C(C)C)cc3)nn2)c1
inactive: Potency [5] | Potency [6] | Potency [7] | Potency [8] | Potency [9] | Potency [10]

COCn1c2ccccc2c2nnc(C(=O)O)nc21
inactive: activity change, negative = inhibition [1] -6.97% [at 11.4 µM] | activity change, negative = inhibition [2] -11.5% [at 11.4 µM] | activity change, negative = inhibition [3] 12.8% [at 11.4 µM] | activity, negative = inhibition [4] 65.8% [at 11.4 µM] | Potency [5] | Potency [6] | Potency [7] | Potency [8] | Potency [9] | Potency [10]

CC1=C(C)CC(c2ccccc2)C(C(=O)c2ccccc2O)C1 (stereo not drawn)
inactive: activity change, negative = inhibition [1] -27.8% [at 11.4 µM] | activity change, negative = inhibition [2] -21.6% [at 11.4 µM] | activity change, negative = inhibition [3] 6.86% [at 11.4 µM] | activity, negative = inhibition [4] -23.3% [at 11.4 µM] | Potency [5] | Potency [6] | Potency [7] | Potency [8] | Potency [9] | Potency [10]

COC(=O)C(C(=O)OC)[C@H]1c2ccccc2[C@@H]2C(=C[C@@H](C)[C@H]3C(=O)N(c4ccccc4)C(=O)[C@H]32)N1C(=O)OC
inactive: Potency [5] | Potency [6] | Potency [7] | Potency [8] | Potency [9] | Potency [10]

CCOC(=O)OC[C@H]1O[C@H](C#Cc2ccc(F)cc2F)C=C[C@H]1OC(=O)OCC
inactive: Potency [5] | Potency [6] | Potency [7] | Potency [8] | Potency [9] | Potency [10]

CC1(O)C(=O)C=C2C=C3CCCN3C=C2C1=O (stereo not drawn)
inactive: activity change, negative = inhibition [1] 3.99% [at 11.4 µM] | activity change, negative = inhibition [2] -12% [at 11.4 µM] | activity, negative = inhibition [4] 32.3% [at 11.4 µM] | Potency [5] | Potency [6] | Potency [7] | Potency [8] | Potency [9] | Potency [10]

C=CCN1C(=O)C2(CC(C)=C[C@@H](C)O2)c2c(Br)cccc21 (stereo partly drawn)
inactive: Potency [5] | Potency [6] | Potency [7] | Potency [8] | Potency [9] | Potency [10]

COCCN1C=C2C(=O)C(C)(OC(=O)c3cccs3)C(=O)C=C2C=C1CCCC(=O)OC (stereo not drawn)
inactive: Potency [5] | Potency [6] | Potency [7] | Potency [8] | Potency [9] | Potency [10]

C#CCCCON=C1C[C@@H](O)[C@H](O)[C@H]2[C@@H]3C(=O)N(c4ccc(F)cc4F)C(=O)[C@@H]3CC[C@@H]12
inactive: Potency [5] | Potency [6] | Potency [7] | Potency [8] | Potency [9]
active: Potency [10] 422 nM
